Reference: PMC7862700, “An all-to-all approach to the identification of sequence-specific readers for epigenetic DNA modifications on cytosine”

Tests used:
Experiment in all cases: DAPPL (digital affinity profiling via proximity ligation, sequencing); 10 mM Tris-HCl pH 7.5, 50 mM NaCl, 1 mM DTT, 4% glycerol, room temperature, 30 min; GST-TFs on glutathione beads, 16-mer random dsDNA library, 0.1% formaldehyde crosslink after washing; high values mean tight binding
Details in all cases: protein: recombinant; tags: N-terminal GST; dsDNA, one strand shown
[1] = target: ETV1 (Homo sapiens, UniProt P50549 1-477)
Summary of the method: (§1)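 In yeast, human transcription factors were expressed with a GST fusion, then pulled down on glutathione beads and given DNA barcodes. Pooled with a tag-only sample, they were exposed to 200 nmole of a 16-mer random double-stranded DNA library (Tris/NaCl/DTT/glycerol buffer, room temperature, 30 min), washed, crosslinked with 0.1% formaldehyde, proximity-ligated using BsaI/T4 ligase for 1 h at 37 °C, PCR-amplified and read on an Illumina NextSeq500. Each hexamer's frequency of reads for a factor, divided by the matching frequency for the tag-only sample, gives the binding signal.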

[2] = target: T1, ERF (Homo sapiens, UniProt P50548 1-548)
T1 sequence: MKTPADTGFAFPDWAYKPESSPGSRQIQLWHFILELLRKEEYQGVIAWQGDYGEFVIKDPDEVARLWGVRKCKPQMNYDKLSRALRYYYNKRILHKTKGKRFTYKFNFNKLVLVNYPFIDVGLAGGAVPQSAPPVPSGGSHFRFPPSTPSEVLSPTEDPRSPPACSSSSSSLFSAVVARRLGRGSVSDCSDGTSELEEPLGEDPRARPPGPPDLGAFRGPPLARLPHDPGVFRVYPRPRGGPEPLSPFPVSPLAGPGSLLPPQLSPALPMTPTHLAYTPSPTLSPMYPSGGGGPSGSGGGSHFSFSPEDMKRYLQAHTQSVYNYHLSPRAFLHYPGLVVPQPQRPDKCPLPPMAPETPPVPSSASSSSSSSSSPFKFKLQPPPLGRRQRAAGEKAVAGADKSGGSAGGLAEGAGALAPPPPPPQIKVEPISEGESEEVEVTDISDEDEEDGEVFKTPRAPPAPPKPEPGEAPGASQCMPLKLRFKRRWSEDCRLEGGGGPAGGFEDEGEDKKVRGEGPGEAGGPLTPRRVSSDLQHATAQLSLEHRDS
Summary of the method: as §1

[3] = target: T2, ETV3L (Homo sapiens, UniProt Q6ZN32 1-361)
T2 sequence: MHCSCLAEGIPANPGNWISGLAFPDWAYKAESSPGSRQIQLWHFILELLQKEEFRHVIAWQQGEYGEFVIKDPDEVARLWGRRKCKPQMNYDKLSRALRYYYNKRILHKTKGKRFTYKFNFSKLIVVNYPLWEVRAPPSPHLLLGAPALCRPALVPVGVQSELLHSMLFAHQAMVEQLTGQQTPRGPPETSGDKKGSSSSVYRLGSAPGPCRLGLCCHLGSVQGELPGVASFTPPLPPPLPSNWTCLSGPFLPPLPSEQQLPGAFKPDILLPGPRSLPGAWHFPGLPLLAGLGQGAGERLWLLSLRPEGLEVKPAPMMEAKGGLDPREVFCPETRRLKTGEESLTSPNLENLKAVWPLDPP
Summary of the method: as §1

[4] = target: T3, ETS2 (Homo sapiens, UniProt P15036 1-469)
T3 sequence: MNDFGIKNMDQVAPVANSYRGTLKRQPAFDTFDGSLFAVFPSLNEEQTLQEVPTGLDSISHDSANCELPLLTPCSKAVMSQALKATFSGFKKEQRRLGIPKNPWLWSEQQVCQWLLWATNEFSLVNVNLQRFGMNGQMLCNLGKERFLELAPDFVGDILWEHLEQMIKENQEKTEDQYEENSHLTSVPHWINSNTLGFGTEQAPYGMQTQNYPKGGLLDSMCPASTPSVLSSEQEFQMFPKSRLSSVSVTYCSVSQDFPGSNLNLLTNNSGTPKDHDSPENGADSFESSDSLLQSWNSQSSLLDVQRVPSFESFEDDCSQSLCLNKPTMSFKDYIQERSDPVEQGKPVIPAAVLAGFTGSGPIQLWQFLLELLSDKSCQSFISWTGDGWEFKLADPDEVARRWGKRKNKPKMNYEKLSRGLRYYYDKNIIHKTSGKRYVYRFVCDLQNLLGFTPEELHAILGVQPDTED
Summary of the method: as §1

[5] = target: T4, SPDEF (Homo sapiens, UniProt O95238 1-335)
T4 sequence: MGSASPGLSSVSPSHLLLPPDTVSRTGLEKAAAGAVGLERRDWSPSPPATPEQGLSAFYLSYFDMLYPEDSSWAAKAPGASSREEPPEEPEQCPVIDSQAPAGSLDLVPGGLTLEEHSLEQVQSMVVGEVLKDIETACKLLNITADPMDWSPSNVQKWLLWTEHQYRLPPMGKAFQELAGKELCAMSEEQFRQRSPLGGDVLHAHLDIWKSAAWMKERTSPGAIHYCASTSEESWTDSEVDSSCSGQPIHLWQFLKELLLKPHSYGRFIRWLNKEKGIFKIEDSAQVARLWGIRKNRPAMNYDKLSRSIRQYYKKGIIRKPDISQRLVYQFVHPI
Summary of the method: as §1

[6] = target: T5, ETV7 (Homo sapiens, UniProt Q9Y603 1-341)
T5 sequence: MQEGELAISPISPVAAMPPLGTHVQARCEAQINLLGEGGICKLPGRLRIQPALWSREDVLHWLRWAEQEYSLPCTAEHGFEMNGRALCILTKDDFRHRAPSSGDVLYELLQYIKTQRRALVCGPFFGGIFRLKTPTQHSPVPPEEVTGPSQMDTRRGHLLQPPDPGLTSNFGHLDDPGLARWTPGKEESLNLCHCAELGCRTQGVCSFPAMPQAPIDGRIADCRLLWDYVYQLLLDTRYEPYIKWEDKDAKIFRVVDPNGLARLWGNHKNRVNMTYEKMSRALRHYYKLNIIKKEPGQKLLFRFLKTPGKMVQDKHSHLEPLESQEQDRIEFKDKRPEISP
Summary of the method: as §1

[7] = target: T6, ELF5 (Homo sapiens, UniProt Q9UKW6-2 1-255)
T6 sequence: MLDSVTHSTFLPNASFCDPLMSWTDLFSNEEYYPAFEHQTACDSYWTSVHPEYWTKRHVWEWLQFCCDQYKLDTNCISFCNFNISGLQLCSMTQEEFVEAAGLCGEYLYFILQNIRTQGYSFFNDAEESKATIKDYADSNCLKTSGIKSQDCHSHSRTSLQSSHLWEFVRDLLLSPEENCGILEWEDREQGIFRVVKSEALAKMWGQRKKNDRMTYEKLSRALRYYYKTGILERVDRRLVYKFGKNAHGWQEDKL
Summary of the method: as §1

[8] = target: T7, ETV3 (Homo sapiens, UniProt P41162-2 1-143)
T7 sequence: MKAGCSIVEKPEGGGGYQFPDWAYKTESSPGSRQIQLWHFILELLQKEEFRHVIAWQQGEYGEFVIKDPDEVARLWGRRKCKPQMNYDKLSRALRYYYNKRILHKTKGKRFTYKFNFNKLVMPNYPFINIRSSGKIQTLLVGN
Summary of the method: as §1

[9] = target: ETV6 (Homo sapiens, UniProt P41212 1-452)
Summary of the method: as §1

Sequence of ETV1 (P50549 whole entry, the tested form may be a part): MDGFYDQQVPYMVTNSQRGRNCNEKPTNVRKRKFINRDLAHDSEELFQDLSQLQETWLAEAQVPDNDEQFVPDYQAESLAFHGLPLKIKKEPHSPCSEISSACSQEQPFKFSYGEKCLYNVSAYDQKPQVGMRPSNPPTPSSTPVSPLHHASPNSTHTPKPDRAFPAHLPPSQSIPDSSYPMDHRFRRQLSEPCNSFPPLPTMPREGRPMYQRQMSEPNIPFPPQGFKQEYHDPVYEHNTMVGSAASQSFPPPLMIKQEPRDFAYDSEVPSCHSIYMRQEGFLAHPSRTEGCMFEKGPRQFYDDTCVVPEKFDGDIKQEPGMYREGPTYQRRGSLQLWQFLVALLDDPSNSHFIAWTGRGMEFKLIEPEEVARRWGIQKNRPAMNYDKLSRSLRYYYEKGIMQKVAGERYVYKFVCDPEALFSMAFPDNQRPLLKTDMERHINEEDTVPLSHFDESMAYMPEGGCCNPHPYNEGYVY
Sequence of ETV6 (P41212 whole entry): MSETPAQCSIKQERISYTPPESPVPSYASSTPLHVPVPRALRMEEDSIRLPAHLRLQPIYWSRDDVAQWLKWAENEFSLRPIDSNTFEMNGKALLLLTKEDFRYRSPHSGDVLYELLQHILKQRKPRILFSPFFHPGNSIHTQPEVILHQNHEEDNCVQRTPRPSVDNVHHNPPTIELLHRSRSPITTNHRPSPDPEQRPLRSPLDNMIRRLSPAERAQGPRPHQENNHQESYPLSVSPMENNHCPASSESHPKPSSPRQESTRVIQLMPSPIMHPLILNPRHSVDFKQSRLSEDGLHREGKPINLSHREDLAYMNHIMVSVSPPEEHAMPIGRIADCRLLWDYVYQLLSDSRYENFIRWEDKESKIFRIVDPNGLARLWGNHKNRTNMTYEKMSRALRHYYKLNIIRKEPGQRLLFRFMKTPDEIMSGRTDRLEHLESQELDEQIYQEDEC

TTCCCT
binding signal [1]: 1.68 fold enrichment (6-mer frequency, TF over GST control)
binding signal [2]: 1.58 fold enrichment (6-mer frequency, TF over GST control)
binding signal [3]: 1.69 fold enrichment (6-mer frequency, TF over GST control)
binding signal [4]: 1.75 fold enrichment (6-mer frequency, TF over GST control)
binding signal [5]: 1.47 fold enrichment (6-mer frequency, TF over GST control)
binding signal [6]: 1.55 fold enrichment (6-mer frequency, TF over GST control)
binding signal [7]: 2.49 fold enrichment (6-mer frequency, TF over GST control)
binding signal [8]: 1.75 fold enrichment (6-mer frequency, TF over GST control)
binding signal [9]: 1.66 fold enrichment (6-mer frequency, TF over GST control)
